# Results as given in PubChem BioAssay.
# Activity calls are given as the source filed them.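 Rule for the calls: active = compounds whose cell count with miR-34 switched on is under 0.7 times the count with it off; inactive = the rest.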
# Test: sensitizers of A549 cells to miR-34 induction, primary screen, imaging, A549 dox-inducible miR-34, nuclei and caspase counts (AID 1347080); note: test concentration not given here
# Conditions: A549 miR-34 inducible, Hoechst nuclei count, 48 h
# [1] = stronger effect = lower value, cell number ratio, induced over uninduced
# [2] = measured here: relative caspase fold change +Dox/-Dox
# [3] = measured here: total cells with miR-34 induction, stronger effect = lower value
# [4] = measured here: total cells without miR-34 induction
SMILES,fold change [1],fold change [2],cell count [3],cell count [4]
CC(C)(C)C(=O)Nc1ccccc1,0.896 (inactive),1.18,5080,5670
O=C1N[C@@H]2[C@@H](O)[C@@H](O)[C@H](O)[C@@H](CO)N2C1=O,0.921 (inactive),0.979,4980,5410
CCCCC[C@H](O)CC[C@@H]1[C@@H](CCCCCCC(=O)O)[C@@H](O)C[C@H]1O,0.832 (inactive),1.1,6210,7460
CCCCC[C@@H](O)/C=C/[C@H]1[C@H](O)CC(=O)[C@@H]1CCCCCCC(=O)O,0.974 (inactive),1.39,5460,5600
CCCCCCCCCC(=O)NC(CN1CCOCC1)C(O)c1ccccc1 (stereo not given),1.03 (inactive),0.968,5830,5670
CS(=O)(=O)NC(=O)CCC/C=C\C[C@H]1C(=O)C[C@@H](O)[C@@H]1/C=C/[C@@H](O)COc1ccccc1,0.897 (inactive),1.55,5660,6300
CCCCC[C@H](O)/C=C/[C@@H]1[C@@H](CCCCCCC(=O)O)[C@H](O)C[C@@H]1O,0.98 (inactive),1.16,6220,6350
CCCCC(C)(C)[C@H](O)/C=C/[C@H]1C(=O)C[C@H](O)[C@@H]1C/C=C\CCCC(=O)O,1.04 (inactive),0.943,5440,5250
C[C@@H](C(=O)O)c1ccc(-c2ccccc2)c(F)c1,0.967 (inactive),0.615,6150,6360
CCCCC/C=C\C/C=C\CCCCCCCC(=O)OC(CO)CO,0.978 (inactive),0.884,5470,5600
COc1ccc(/C=C/c2ccccc2F)cc1,0.866 (inactive),1.67,5810,6700
CC(C)OC(=O)CCC/C=C\C[C@@H]1[C@@H](/C=C/C(F)(F)COc2ccccc2)[C@H](O)C[C@@H]1O,1.05 (inactive),0.899,5900,5630
CC(=O)O[C@@]12C[C@@H](C)[C@@]3(O)[C@@H](C=C(CO)C[C@]4(O)C(=O)C(C)=C[C@@H]34)[C@@H]1C2(C)C,0.95 (inactive),1.47,5200,5470
CCCCC[C@@H](O)/C=C/[C@H]1[C@H](O)CC(=O)[C@@H]1C/C=C\CCCC(=O)O,0.971 (inactive),1.57,6000,6180
CCCCC/C=C\C=C\[C@H](O)CCCCCCCC(=O)O,1.01 (inactive),1.02,5810,5740
C=C(N)N[C@@H](CCC(=O)O)C(=O)O,0.873 (inactive),0.849,8430,9660
CC#CCC(C)[C@@H](O)/C=C/[C@@H]1[C@H]2C/C(=C/CCCC(=O)O)C[C@H]2C[C@H]1O (stereo not given in full),0.965 (inactive),2.36,5460,5660
CCOC(=O)c1c(Cc2cccc(Cl)c2)[nH]c2c1cc(O)c1ccccc12,0.954 (inactive),1.94,4980,5220
CCCCCCCCCCCCCCCCOC[C@@H](CO)SC(C)=O,1.02 (inactive),0.6,5400,5270
COc1ccc2c(c1)c(CC(=O)SC[C@H](NC(C)=O)C(=O)OCCCCO[N+](=O)[O-])c(C)n2C(=O)c1ccc(Cl)cc1,1.08 (inactive),0.702,6270,5810
O=C(c1cccs1)c1ccc(OCCCO)c(Cl)c1Cl,0.896 (inactive),0.529,5620,6270
CCCCC[C@H](O)/C=C/[C@H]1[C@@H](O)CC(=O)[C@@H]1CCCCCCC(=O)O,0.965 (inactive),1.07,5320,5510
O=P(O)(O)OC1C(O)C(OP(=O)(O)O)C(O)C(OP(=O)(O)O)C1O (stereo not given),0.967 (inactive),0.962,5750,5950
CCCCCCCCCCCCCCCC(=O)OC[C@H](COP(=O)([O-])OCC[N+](C)(C)C)OC(=O)CCCCCCCCCCCCCCC,0.881 (inactive),0.572,5330,6060
O=C(O)CCC/C=C\C[C@@H]1[C@@H](/C=C/[C@@H](O)C2Cc3ccccc3C2)[C@@H](F)C[C@@H]1O,0.86 (inactive),2.11,4580,5320
O=C(NCc1ccc(Cl)c(Cl)c1)O[C@H]1CCc2ccccc21,1.02 (inactive),1.19,5770,5680
CCCCCCCCCCCCCCCCCCCCCC(=O)NCCS(=O)(=O)O,0.845 (inactive),0.367,5140,6090
CCCCC[C@H](O)/C=C/[C@@H]1[C@@H](C/C=C\CCCC(=O)NC(CO)CO)[C@@H](O)C[C@H]1O,1.01 (inactive),1.3,6050,5980
C=C1O[C@@](CO)(n2cnc3c(N)ncnc32)[C@H](O)[C@@H]1O,0.941 (inactive),1.1,4870,5180
CCCCC[C@H](O)/C=C/[C@H]1[C@H](O)CC(=O)[C@@H]1C/C=C\CCCC(=O)NC(CO)CO,1.04 (inactive),1.67,6080,5870
